# Compound activity: PubChem BioAssay, several laboratories
# A selection: hits, their analogues and other compounds. The true share with any hit is near 3.9%.
# HSP90 refold inh: inhibitors of HSP90 luciferase refolding in rabbit reticulocyte lysate; luciferase refolding luminescence, 3 h; inhibition, % at 5.6 µM; 290,000 compounds, 0.91% hits;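 active = inhibition above the screen-wide mean plus 3 SD, computed separately per campaign, cut at about 16% in these data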;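 note: 0% = DMSO wells and 100% = 60 µM geldanamycin wells; inhibitors lower the luminescence because luciferase stays unfolded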
# C8 TRAIL sens: caspase-8 TRAIL sensitization; AID 624354; inhibition (viability loss, TRAIL sensitization), % at 10 µM; 360,000 compounds, 1% hits; NB7+C8 cells + TRAIL, ATPlite viability luminescence;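 active = compounds causing at least 50% loss of cell viability in the single-dose screen, relative to plate controls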
# TWEAK Fn14 block: blocks TWEAK-Fn14 interaction in a reporter cell assay; TWEAK-stimulated Fn14 reporter cells, luciferase luminescence, 8 h; inhibition, % at 10 µM; 360,000 compounds, 2% hits; AID 1159606; in the data active = inhibition above about 50%
# TROY signal inh: TROY signaling inhibition | Q293 LMP1-TROYcd NF-kB luciferase reporter, 4 h | inhibition, % at 10 µM | 360,000 compounds, 0.98% hits;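 active = compounds whose plate-normalised and pattern-corrected inhibition of the luciferase reporter signal at the single screening dose is 50% or more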
# HIF-2a inh: blocks HIF-2a reporter activity; 786-0 RCC cells HIF-2a reporter, luciferase luminescence, overnight; inhibition, % at 18.8 µM; AID 624352; 360,000 compounds, 0.72% hits;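 active = inhibition of the luminescence signal of 40% or more relative to plate controls, in a single-dose primary screen at 18.75 µM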
# aSyn 5UTR inh: MLPCN primary screen, SNCA 5' untranslated region; alpha-synuclein 5'UTR reporter, inhibitor activity; inhibition, % (tested at 7.5 µM); AID 1813; 300,000 compounds, 0.82% hits; in the data active = inhibition above about 60%;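 note: H4 neuroglioblastoma cells stably carrying SNCA 5'UTR luciferase fusion; 0% = DMSO wells and 100% = positive control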
# An asterisk follows results filed as active; ? = inconclusive; · = no result given; ! = a repeat was not active.
SMILES,HSP90 refold inh,C8 TRAIL sens,TWEAK Fn14 block,TROY signal inh,HIF-2a inh,aSyn 5UTR inh
Cc1ccc(OCC(=O)c2cc(C)n(-c3ccccc3)c2C)c([N+](=O)[O-])n1,1,28,85*,59*,84*,68*
O=[N+]([O-])/C=C\c1ccc(N2CCCC2)c(F)c1,5,17,13,-1,46*,-142
Cc1ccc(C)c(Cn2c(O)c(N=NC(=S)Nc3ccccc3F)c3ccccc32)c1,5,14,3,14,9,72*
COc1ccccc1C1CCN(c2cc(O)ccc2[N+](=O)[O-])CC1,2,4,-9,57*,-2,-20
CCOc1ccccc1NC(=O)N1CCc2ccccc2C1,2,10,-7,7,-27,-8
Cc1cccc(NC(=O)c2cnc3ccccn3c2=O)c1,-1,70*,80*,-18,-50,·
C/C(Cn1nnc([N+](=O)[O-])n1)=N\NC(=O)c1ccccc1O,2,59*,4,-16,-14,18
COc1ccc(-c2noc(CCCC(=O)N3CCN(c4cc(C)ccc4C)CC3)n2)cc1,·,-5,-3,13,-214,·
O=C1CC(c2ccccc2)Sc2nc3ccccc3n21 (stereo not drawn),1,27,34,49,-222,-196
COC(=O)C[C@H]1CC[C@@H](NC(=O)c2ccncc2)[C@@H](CO)O1,·,-6,·,·,-2,·
COc1cccc(C(C(=O)NCc2ccccc2)N2CCN(C(=O)C3CCCO3)CC2)c1OC (stereo not drawn),·,6,·,·,-8,·
COCOc1ccc(-c2ncc(OCCN3CCCC3=O)nc2NC(=O)c2cc3ccccc3s2)cc1,·,-16,-1,10,7,·
COc1ccccc1-c1cnc(C(O)c2ccc(C)cc2C)[nH]1 (stereo not drawn),·,-10,-4,-7,-18,·
Cc1ccccc1CN1C(=O)[C@@H]2Cc3c([nH]c4ccccc34)C(C)(C)N2C1=O,·,11,42,21,-22,-15
Cc1cc(Br)cn2c(Cc3ccsc3)c(-c3cccc(Cl)c3)nc12,·,-8,14,19,-10,·
Cc1cccc(CSc2nnc(CCCCCNC(=O)OC(C)(C)C)o2)c1,-5,-10,6,72*,26,5
N/C(=N/OC(=O)c1ccccc1Cl)c1ncc([N+](=O)[O-])s1,8,28,50*,1,-222,-80
CC/C(=N\NC(=O)c1csc(C)c1C)c1cccs1,-2,50*,-9,-23,-233,-182
Cn1nc(C(=O)Nc2ccc3c(c2)OCCO3)cc1C(=O)O,0,47,72*,61*,31,-48
O=C1CC(c2ccccc2F)c2cc3c(cc2N1)CCC3 (stereo not drawn),0,12,14,2,18,65*
COc1ccc(NC(=O)CSc2nc3nc(-c4cccs4)cc(C(F)(F)F)c3c(=O)[nH]2)c(OC)c1,0,4,-7,17,3,11
N/C(=N\OC(=O)/C=C/c1ccccc1)c1ccncc1,0,-8,-12,-21,-243,-133
O=C(CNC(=O)c1ccccc1F)N/N=C/c1cc(Br)ccc1OC(=O)/C=C/c1ccco1,0,53*,8,-5,15,?
Cc1cc(NC(=O)COC(=O)[C@H](Cc2ccccc2)NC(=O)c2ccco2)no1,·,-5,17,-3,1,·
Cc1cc2c(cc1C)-n1nnnc1C(N(C)CCc1ccccc1)C(=O)N2 (stereo not drawn),·,-22,·,·,0,·
SMILES,HSP90 refold inh,C8 TRAIL sens,TWEAK Fn14 block,TROY signal inh,HIF-2a inh,aSyn 5UTR inh
COc1cc(-c2cc(=O)c3c(O)c(OC)c(OC)c(O)c3o2)ccc1O,-4,28,20,7,27,87*
COc1ccc(-n2cc(CNCC3CCOCC3)c(-c3cccc(F)c3)n2)cc1,4,5,84*,-42,-5,0
O=C(CN1c2ccccc2Sc2ccccc21)NNC(=S)Nc1ccc(Cl)cc1Cl,0,-1,-7,52*,0,30
O=C(NCCCN1CCOCC1)c1c(-c2ccccc2)oc2c1C(OCCCCCO)CCC2 (stereo not drawn),·,3,12,2,-2,·
O=C(c1ccccc1)c1ccc(OCCCCN2CCCCC2)cc1,0,-3,70*,-14,4,2
CCN(CC)S(=O)(=O)c1cccc(C(=O)N/N=C(\C)c2ccc(O)cc2O)c1,-5,6,0,7,13,111*
O=C(Nc1ccc(Br)cc1)c1ccc(F)c(S(=O)(=O)N2CCN(c3ccccn3)CC2)c1,-2,19,53*,33,17,51
Cc1ccc(CC(NC(=O)C2CCCCC2)C(=O)O)cc1 (stereo not drawn),·,-4,0,-7,-5,·
Fc1cccc(Cl)c1CSc1ncn[nH]1,-1,-16,-11,78*,-7,-6
Cc1onc(-c2ccccc2)c1C(=O)NC(=S)NNC(=O)c1ccc(O)cc1O,-2,9,38,9,3,64*
Cc1ccc(C(=O)N/C(=C\c2ccc(-c3ccccc3[N+](=O)[O-])o2)C(=O)NCCCN(C)C)cc1,1,49*,25,5,2,35
CCCNC(=O)c1cc(C2CCCCN2C(=O)c2ccc(OC)cc2)on1 (stereo not drawn),·,-9,3,2,15,·
O=C1CC2(CCCC2)C(=O)N1CN1CCN(S(=O)(=O)c2cc(F)ccc2F)CC1,·,-5,-11,3,12,·
COC(=O)c1ccc(COc2ccccc2/C=C(\C#N)C(=O)Nc2c(C)cc(C)cc2C)cc1,4,-11,68*,20,2,-43
Cc1cc(/C=N/n2cnnc2)c(C)n1-c1ccc(OCc2ccccc2F)cc1,3,27,29,-1,-49,-82
CCOc1ccccc1C1CC(=O)Nc2cc(C)c(C)cc21 (stereo not drawn),1,16,-9,-19,20,34
CCOc1ccccc1NC(=O)c1cc(C(=O)c2cc(Br)ccc2O)coc1=N,-1,10,2,59*,-8,11
CO[C@H]1CN(C)C(=O)c2cc(NC(=O)C3CCOCC3)ccc2OC[C@H](C)N(Cc2nccs2)C[C@H]1C,·,-10,·,·,4,·
O=C(N/N=C/c1cn(-c2ccccc2)nc1-c1cccnc1)c1cccnc1,1,-10,-4,8,-16,12
O=C(Cc1ccccc1F)Nc1cccc(S(=O)(=O)N2CCCCC2)c1,·,-9,5,-13,9,·
CCN(CC(=O)Nc1ccccc1OC)C(=O)CC1CCCC1,·,-27,10,11,3,·
CCC(=O)Nc1cccc(C2=NOC3(C2)C[C@@H](C(N)=O)N(C(=O)C(c2ccccc2)c2ccccc2)C3)c1 (stereo partly drawn),·,7,8,0,-3,14
O=c1c(O)c(-c2ccc(O)c(O)c2)oc2cc(O)cc(O)c12,-4,4,68*,32,-33,-109
